Measurements: PubChem BioAssay AID1159580 (chemical genetic matrix, 2015)
The whole screen tested about 5,500 compounds, of which about 2,000 (36%) were called active. Not shown: some 18% with an inconclusive outcome. No stated cut-off is given here; in the data, active means normalized growth mostly below about 0.91 (no sharp cut-off); inconclusive means no clear call, values can overlap the other calls; inactive means mostly above about 0.92. The list shows a part of the results.

Test: chemical genetic growth profiling, strain panel (AID 1159580);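 further: tested at 20 µM; growth read once vehicle control cultures reached saturation at 30 °C; 1 = growth at the plate median or of vehicle wells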
Conditions: growth OD
[1] = S. cerevisiae deletion strains, locus YJR075W, strain HOC1, stronger effect = lower value
[2] = S. cerevisiae deletion strains, locus YNL322C, strain KRE1, stronger effect = lower value
[3] = S. cerevisiae deletion strains, locus YPL055C, strain LGE1, stronger effect = lower value
[4] = S. cerevisiae deletion strains, locus YDL101C, strain DUN1, stronger effect = lower value
[5] = S. cerevisiae deletion strains, locus YHR030C, strain SLT2, stronger effect = lower value

Measured: normalized growth

Oc1ccc2c3c1O[C@H]1c4oc5ccccc5c4C[C@@]4(O)C(C2)N(CC2CC2)CCC314 (stereo partly drawn)
inactive: S. cerevisiae deletion strains, locus YAL040C, strain CLN3, stronger effect = lower value 1.01 | S. cerevisiae deletion strains, locus YCL061C, strain MRC1 (second series), stronger effect = lower value 1 | S. cerevisiae deletion strains, locus YDR363W, strain ESC2, stronger effect = lower value 0.994 | S. cerevisiae deletion strains, locus YER002W, strain NOP16, stronger effect = lower value 0.988 | [1] 0.99 | S. cerevisiae deletion strains, locus YMR307W, strain GAS1, stronger effect = lower value 0.988 | S. cerevisiae deletion strains, locus YNL175C, strain NOP13, stronger effect = lower value 1.01 | S. cerevisiae deletion strains, locus YNL197C, strain WHI3, stronger effect = lower value 1.01 | S. cerevisiae deletion strains, locus YNL224C, strain SQS1, stronger effect = lower value 1 | [2] 0.993 | S. cerevisiae deletion strains, locus YOR083W, strain WHI5 (second series), stronger effect = lower value 1.01 | [3] 0.975

O=C(O)c1cc(C(F)(F)F)ccc1F
inactive: S. cerevisiae deletion strains, locus YAL013W, strain DEP1, stronger effect = lower value 0.999 | S. cerevisiae deletion strains, locus YBR229C, strain ROT2, stronger effect = lower value 0.982 | [4] 0.961 | S. cerevisiae deletion strains, locus YDL134C, strain PPH21, stronger effect = lower value 0.989 | S. cerevisiae deletion strains, locus YDR150W, strain NUM1, stronger effect = lower value 1 | S. cerevisiae deletion strains, locus YEL061C, strain CIN8, stronger effect = lower value 0.997 | S. cerevisiae deletion strains, locus YGR078C, strain PAC10, stronger effect = lower value 0.975 | S. cerevisiae deletion strains, locus YGR229C, strain SMI1, stronger effect = lower value 1 | [5] 0.964 | S. cerevisiae deletion strains, locus YHR087W, strain rtc3, stronger effect = lower value 0.973 | S. cerevisiae deletion strains, locus YJL187C, strain SWE1, stronger effect = lower value 0.998 | S. cerevisiae deletion strains, locus YJR043C, strain POL32, stronger effect = lower value 0.995 | [1] 1 | S. cerevisiae deletion strains, locus YKL190W, strain CNB1, stronger effect = lower value 1 | S. cerevisiae deletion strains, locus YLR039C, strain RIC1, stronger effect = lower value 0.991 | S. cerevisiae deletion strains, locus YLR058C, strain SHM2 (second series), stronger effect = lower value 0.983 | S. cerevisiae deletion strains, locus YLR085C, strain ARP6, stronger effect = lower value 1.02 | S. cerevisiae deletion strains, locus YLR262C, strain YPT6, stronger effect = lower value 0.979 | S. cerevisiae deletion strains, locus YML094W, strain GIM5, stronger effect = lower value 0.916 | S. cerevisiae deletion strains, locus YMR219W, strain ESC1, stronger effect = lower value 0.999 | S. cerevisiae deletion strains, locus YMR263W, strain SAP30, stronger effect = lower value 1.01 | S. cerevisiae deletion strains, locus YNL153C, strain GIM3, stronger effect = lower value 1.02 | S. cerevisiae deletion strains, locus YNL298W, strain CLA4 (second series), stronger effect = lower value 0.996 | [2] 0.99 | S. cerevisiae deletion strains, locus YNR030W, strain Alg12, stronger effect = lower value 0.982 | S. cerevisiae deletion strains, locus YOL006C, strain TOP1, stronger effect = lower value 0.987 | [3] 1.01 | S. cerevisiae deletion strains, locus YPL241C, strain CIN2, stronger effect = lower value 0.929 | S. cerevisiae deletion strains, locus YPR135W, strain CTF4, stronger effect = lower value 0.905 | S. cerevisiae strains, strain wild type, stronger effect = lower value 0.979

O=S(=O)(Nc1cc(C(F)(F)F)ccc1F)c1cc(C(F)(F)F)ccc1Cl
inactive: S. cerevisiae deletion strains, locus YAR019C, strain CDC15, stronger effect = lower value 0.942 | S. cerevisiae deletion strains, locus YBL105C, strain PKC1, stronger effect = lower value 0.947 | S. cerevisiae deletion strains, locus YBR135W, strain CKS1, stronger effect = lower value 0.937 | S. cerevisiae deletion strains, locus YBR136W, strain MEC1, stronger effect = lower value 0.943 | S. cerevisiae deletion strains, locus YBR160W, strain CDC28, stronger effect = lower value 0.931 | S. cerevisiae deletion strains, locus YDL017W, strain CDC7, stronger effect = lower value 0.944 | S. cerevisiae deletion strains, locus YDL028C, strain MPS1, stronger effect = lower value 0.941 | [4] 0.969 | S. cerevisiae deletion strains, locus YDL108W, strain KIN28, stronger effect = lower value 0.949 | S. cerevisiae deletion strains, locus YDL132W, strain cdc53, stronger effect = lower value 0.945 | S. cerevisiae deletion strains, locus YDL214C, strain PRR2, stronger effect = lower value 0.905 | S. cerevisiae deletion strains, locus YDR052C, strain DBF4, stronger effect = lower value 0.957 | S. cerevisiae deletion strains, locus YDR054C, strain cdc34, stronger effect = lower value 0.94 | S. cerevisiae deletion strains, locus YDR226W, strain ADK1, stronger effect = lower value 0.95 | S. cerevisiae deletion strains, locus YDR477W, strain SNF1, stronger effect = lower value 0.917 | S. cerevisiae deletion strains, locus YER123W, strain YCK3, stronger effect = lower value 0.868 | S. cerevisiae deletion strains, locus YER133W, strain GLC7, stronger effect = lower value 0.923 | S. cerevisiae deletion strains, locus YFL009W, strain cdc4, stronger effect = lower value 0.939 | S. cerevisiae deletion strains, locus YFL029C, strain CAK1, stronger effect = lower value 0.941 | S. cerevisiae deletion strains, locus YFR003C, strain YPI1, stronger effect = lower value 0.946 | S. cerevisiae deletion strains, locus YFR019W, strain FAB1, stronger effect = lower value 0.894 | S. cerevisiae deletion strains, locus YFR028C, strain CDC14, stronger effect = lower value 0.939 | S. cerevisiae deletion strains, locus YGR040W, strain KSS1, stronger effect = lower value 0.905 | S. cerevisiae deletion strains, locus YGR052W, strain FMP48, stronger effect = lower value 0.831 | S. cerevisiae deletion strains, locus YGR092W, strain DBF2, stronger effect = lower value 0.82 | S. cerevisiae deletion strains, locus YHR079C, strain IRE1, stronger effect = lower value 0.824 | S. cerevisiae deletion strains, locus YHR082C, strain KSP1, stronger effect = lower value 0.771 | S. cerevisiae deletion strains, locus YHR205W, strain SCH9, stronger effect = lower value 0.887 | S. cerevisiae deletion strains, locus YIL147C, strain SLN1, stronger effect = lower value 0.95 | S. cerevisiae deletion strains, locus YJL095W, strain BCK1, stronger effect = lower value 0.886 | S. cerevisiae deletion strains, locus YJL128C, strain PBS2, stronger effect = lower value 0.911 | S. cerevisiae deletion strains, locus YJL157C, strain FAR1, stronger effect = lower value 0.904 | S. cerevisiae deletion strains, locus YJR016C, strain ILV3, stronger effect = lower value 0.941 | S. cerevisiae deletion strains, locus YJR066W, strain TOR1 (second series), stronger effect = lower value 0.904 | S. cerevisiae deletion strains, locus YJR066W, strain TOR1, stronger effect = lower value 0.82 | S. cerevisiae deletion strains, locus YKL048C, strain ELM1, stronger effect = lower value 0.852 | S. cerevisiae deletion strains, locus YKL067W, strain YNK1, stronger effect = lower value 0.905 | S. cerevisiae deletion strains, locus YKL101W, strain HSL1, stronger effect = lower value 0.88 | S. cerevisiae deletion strains, locus YKL193C, strain SDS22, stronger effect = lower value 0.938 | S. cerevisiae deletion strains, locus YKL203C, strain TOR2, stronger effect = lower value 0.933 | S. cerevisiae deletion strains, locus YLR133W, strain CKI1, stronger effect = lower value 0.902 | S. cerevisiae deletion strains, locus YLR403W, strain SFP1, stronger effect = lower value 0.902 | S. cerevisiae deletion strains, locus YML070W, strain DAK1, stronger effect = lower value 0.864 | S. cerevisiae deletion strains, locus YMR001C, strain CDC5, stronger effect = lower value 0.943 | S. cerevisiae deletion strains, locus YMR205C, strain PFK2 (second series), stronger effect = lower value 0.925 | S. cerevisiae deletion strains, locus YMR277W, strain FCP1, stronger effect = lower value 0.944 | S. cerevisiae deletion strains, locus YNL006W, strain LST8, stronger effect = lower value 0.936 | S. cerevisiae deletion strains, locus YNL020C, strain ARK1, stronger effect = lower value 0.882 | S. cerevisiae deletion strains, locus YNL161W, strain CBK1, stronger effect = lower value 0.939 | S. cerevisiae deletion strains, locus YNL183C, strain NPR1, stronger effect = lower value 0.808 | S. cerevisiae deletion strains, locus YNL207W, strain RIO2, stronger effect = lower value 0.937 | S. cerevisiae deletion strains, locus YNL222W, strain SSU72, stronger effect = lower value 0.938 | S. cerevisiae deletion strains, locus YNL307C, strain MCK1 (second series), stronger effect = lower value 0.861 | S. cerevisiae deletion strains, locus YOL078W, strain AVO1, stronger effect = lower value 0.935 | S. cerevisiae deletion strains, locus YOL136C, strain PFK27, stronger effect = lower value 0.858 | S. cerevisiae deletion strains, locus YOR061W, strain CKA2, stronger effect = lower value 0.908 | S. cerevisiae deletion strains, locus YOR119C, strain RIO1, stronger effect = lower value 0.951 | S. cerevisiae deletion strains, locus YOR231W, strain MKK1, stronger effect = lower value 0.817 | S. cerevisiae deletion strains, locus YOR329C, strain SCD5, stronger effect = lower value 0.947 | S. cerevisiae deletion strains, locus YPL031C, strain PHO85, stronger effect = lower value 0.881 | S. cerevisiae deletion strains, locus YPL153C, strain RAD53, stronger effect = lower value 0.867 | S. cerevisiae deletion strains, locus YPL204W, strain HRR25, stronger effect = lower value 0.876 | S. cerevisiae deletion strains, locus YPL209C, strain IPL1, stronger effect = lower value 0.935 | S. cerevisiae deletion strains, locus YPR025C, strain CCL1, stronger effect = lower value 0.937 | S. cerevisiae deletion strains, locus YPR106W, strain ISR1, stronger effect = lower value 0.929 | S. cerevisiae deletion strains, locus YPR111W, strain DBF20, stronger effect = lower value 0.925 | S. cerevisiae deletion strains, strain NNK1, stronger effect = lower value 0.934 | S. cerevisiae deletion strains, strain TSCII, stronger effect = lower value 0.941
active: [5] 0.644 | S. cerevisiae deletion strains, locus YLR113W, strain HOG1, stronger effect = lower value 0.715 | S. cerevisiae deletion strains, locus YPL256C, strain CLN2, stronger effect = lower value 0.694
